Screening results from PubChem BioAssay.
SARS PLpro yeast-1 – inhibitors of SARS-CoV papain-like protease in yeast | S. cerevisiae expressing SARS-CoV PLpro, growth rescue | AID 485353 | hit rate 0.19% among 330,000 | Potency, µM (titrated, usually from 32.9 µM), for inactives: at the top dose activity, positive = growth rescue, actives largely listed as activators; calls by dose curve; further: potency means the concentration at half of the fitted maximal effect; 0% is about no effect; nearly all actives have a fitted effect of over 55% in size
NS1 inh – inhibitors of influenza NS1 protein function; AID 2326; Potency, µM (series often up to 46.1 µM), for inactives: at the top dose activity, positive = more growth; hit rate 0.4% among 270,000; calls by dose curve; further: potency means the concentration at half of the fitted maximal effect; actives are rising curves; nearly all actives have a fitted effect of over 50% in size
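Recovery from NS1-induced slow growth read by OD600 in budding yeast switched to galactose assay medium (pH 6.0, -URA) at 1:100 dilution. Compound 23 nl per well; the matching strain lacking NS1 serves as control.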
LmPK inhibitor – LmPK (Leishmania mexicana) enzyme inhibition; Q27686; purified LmPK, Kinase-Glo ATP luminescence, 1 h; Potency, µM (highest dose often 57.5 µM), for the others: at the highest dose activity change, negative = inhibition, actives largely listed as inhibitors; hit rate 0.37% among 290,000; further: potency means the concentration at half of the fitted maximal effect; on the % scale 0 is the no-effect control and ±100 the full control effect
Target sequence (Q27686 whole entry, looked up): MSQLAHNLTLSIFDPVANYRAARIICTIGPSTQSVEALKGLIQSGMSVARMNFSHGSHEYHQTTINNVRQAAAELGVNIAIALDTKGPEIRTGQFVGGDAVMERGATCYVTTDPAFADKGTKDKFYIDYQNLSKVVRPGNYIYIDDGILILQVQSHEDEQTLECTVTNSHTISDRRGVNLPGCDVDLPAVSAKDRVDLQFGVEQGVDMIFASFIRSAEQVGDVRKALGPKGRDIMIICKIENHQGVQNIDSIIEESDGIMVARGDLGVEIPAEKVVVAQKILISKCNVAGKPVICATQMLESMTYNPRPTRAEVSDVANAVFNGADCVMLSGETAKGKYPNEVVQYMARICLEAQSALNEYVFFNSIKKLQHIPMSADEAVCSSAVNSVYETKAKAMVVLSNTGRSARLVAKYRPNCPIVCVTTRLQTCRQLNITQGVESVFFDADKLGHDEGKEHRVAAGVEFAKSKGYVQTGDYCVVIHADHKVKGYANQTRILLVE
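0.1 nM LmPK, 0.5 mM PEP, 0.1 mM ADP; 50 mM imidazole pH 7.2, 7 mM MgCl2, 50 mM KCl; 1 h RT. Kinase-Glo luminescence readout, normalized to no-enzyme (full inhibition) and uninhibited wells.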
Shiga toxin inh – blocks Shiga toxin action in Vero cells; inhibition, % at 38.7 µM; hit rate 9.2% among 290,000; Vero cells, Shiga toxin protein synthesis inhibition reporter; in the data active means inhibition mostly above about 28%, no sharp cut-off; inactive means mostly below about 43%; further: 0% is about no effect
Tb PYK inh – blocks Trypanosoma brucei pyruvate kinase; Q57TT1; TbPYK enzyme, Kinase-Glo Plus ATP luminescence, 45 min; Potency, µM (titrated, usually from 76.8 µM), inactives show at the top dose activity, negative = inhibition, usual class: inhibitors; hit rate 0.12% among 410,000; AID 624173; further: potency means the concentration at half of the fitted maximal effect; on the % scale 0 is the no-effect control and ±100 the full control effect; nearly all actives have a fitted effect of over 50% in size
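Activity of T. brucei pyruvate kinase was followed by Kinase-Glo Plus luminescence after the enzyme reacted 45 min at room temperature with 130 uM ADP (final) and substrate. Test compounds were added before ADP at multiple concentrations.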
Cycloheximide cs – counter-screen hit for Shiga toxin inhibitors, cycloheximide; AID 2314; max response, %; cell reporter, cycloheximide protein synthesis inhibition counterscreen; hit rate 12% among 300,000; in the data active means max response mostly above about 13%, no sharp cut-off; inactive means mostly below about 14%; further: read at 38.3 µM for the half of the compounds with a filed dose; 0% is about no effect
SARS PLpro yeast-2 – Validates SARS-CoV PLpro inhibitor hits in yeast. yeast expressing SARS-CoV PLpro, growth phenotype rescue. calls only. hit rate 19% among 1,000. AID 652038. shares compounds with SARS PLpro yeast-1; call rule not given here
* marks the source's active call; other numbers are inactive results; i = inactive; u = inconclusive; x = no result shown; + = active, no number. This is one part of a sample in which hits are shown more often than they occur. Unless noted, the call rests on the fitted dose curve; in most records, active means well fitted curve in the direction sought with a large enough effect; inconclusive means small, poorly fitted or top-dose-only effect, or another doubt; inactive means no such curve, though single readings can be large; an effect the other way counts as inactive or inconclusive.

SMILES | SARS PLpro yeast-1 | NS1 inh | LmPK inhibitor | Shiga toxin inh | Tb PYK inh | Cycloheximide cs | SARS PLpro yeast-2
CC(NC(=O)c1ccncc1)c1ccccc1 (stereo unspecified) | -3% | 2% | 0% | x | -5% | -5 | x
CCOc1ccc(N=C(C)Nc2ccc(OCC)cc2)cc1 | x | x | x | x | -2% | x | x
CCCN1CCC(=O)N([C@H](COc2ccccc2)CC(C)C)CC1 | -4% | -2% | 0% | 11 | 1% | 1 | x
CCOC(=O)c1[nH]c(CSc2nnc(-c3ccc(OC)cc3)o2)c(C(=O)OCC)c1C | 3.2µM* | 5% | 7% | -6 | -5% | 12 | i
Cc1c(O)c2cccnc2[nH]c1=O | 3.5µM* | 12% | 1% | -2 | -6% | 2 | i
CNC(=O)N(O)C1N(/N=C/c2ccccc2F)C(=S)SC1(C)C (stereo unspecified) | 0% | 4% | -1% | -10 | 1% | -4 | x
CC(C)COc1cccc(C(=O)Nc2ccc(N3CCOCC3)cc2N2CCOCC2)c1 | 1% | x | x | x | 2% | x | x
CC(C)(CNC(=O)c1ccc(S(=O)(=O)Nc2cccc(C(F)(F)F)c2)cc1)N1CCOCC1 | 10% | x | x | x | -14% | x | x
O=C(CC(NC(=O)c1ccccc1)c1ccccc1)Nc1cccc2ccccc12 (stereo unspecified) | u | 10% | 1% | -10 | -23% | -2 | i
CCN(CC)c1cc(-c2ccccc2)ncn1 | 5% | -7% | 2% | -1 | 4% | 9 | x
Cc1nc([N+](=O)[O-])c(Sc2nc3ccc([N+](=O)[O-])cc3[nH]2)n1Cc1ccccc1 | 10µM* | -31% | 3% | -5 | 2% | -2 | i
CC1(C(=O)NS(=O)(=O)c2cccs2)CCN1C(=O)C1(c2ccccc2)CCCC1 (stereo unspecified) | x | x | x | x | -1% | x | x
O=C(Nc1cccc(-c2cn3cccnc3n2)c1)c1cc(Br)ccc1Cl | x | x | x | x | 2% | x | x
COc1cc(OC)cc(-c2nnc3n2N=C(c2ccc(OC)cc2OC)CS3)c1 | x | x | x | -7 | x | 1 | x
CCOc1c(CNCCSc2nnnn2C)cccc1OC | x | x | x | x | 0% | x | x
COC(=O)c1sc(NC(=S)NC(=O)c2cccc(Br)c2)nc1C | u | 4% | -6% | 70* | 1% | 34* | u
COc1ccc(-c2cc(=O)c3c(OC)c(OC)c(OC)cc3o2)cc1OC | x | x | x | -3 | x | 7 | x
O=C(COC(=O)/C=C/c1ccccc1)NC1CCCCCC1 | -5% | x | x | x | -4% | x | x
Cc1ccccc1CNc1nc(N(C)C)nc2c1cnn2C | x | x | x | x | -9% | x | x
CC(C(=O)NCc1ccc2c(c1)OCO2)N1c2cccc3cccc(c23)S1(=O)=O (stereo unspecified) | u | 10% | 0% | -5 | 1% | 1 | +
Oc1ccc2n[nH]nc2c1 | u | 27% | 0% | -14 | -10% | -5 | i
NC(=S)N/N=C/c1ccccc1 | 2.5µM* | 3% | 0% | -13 | 0% | -5 | +
COc1cc(/C=N/NC(=O)c2cnccn2)ccc1O | 3.5µM* | 9% | -4% | -9 | -4% | 9 | i
COc1ccc(CCNC(=O)Nc2ccc3c(c2)OCO3)cc1OC | 0% | -2% | 0% | 11 | -4% | 6 | x
CC(=O)c1cccc(NC(=S)NCCCCc2ccccc2)c1 | 7% | -11% | 1% | -12 | -3% | -2 | x
SMILES | SARS PLpro yeast-1 | NS1 inh | LmPK inhibitor | Shiga toxin inh | Tb PYK inh | Cycloheximide cs | SARS PLpro yeast-2
COc1ccc(OCC(=O)Sc2ccc(C)cc2)cc1 | 2.8µM* | -51% | 4% | -1 | -15% | 8 | i
COc1ccc(C(C)(NC(C)=O)c2nc(-c3ccc(F)c(Cl)c3)cs2)cc1 (stereo unspecified) | x | x | x | x | 3% | x | x
CCN(CC)c1ccc(C2NC(=O)c3ccccc3N2)cc1 (stereo unspecified) | x | x | x | x | -3% | x | x
COCCCn1nnnc1SCC(=O)N1CCCC1 | u | 5% | -7% | -28 | 2% | -4 | x
c1cnc(N2CCN(c3ncnc4c3oc3ccccc34)CC2)nc1 | 0% | -16% | 0% | 11 | x | -2 | x
CCN(CC)S(=O)(=O)c1ccc(NC(=O)c2cc3ccc4cccnc4c3[nH]2)cc1 | x | x | x | x | -11% | x | x
COc1ccc(NCN2C(=O)CCC2=O)cc1 | u | -10% | -6% | 6 | -23% | -2 | i
O=C(Nc1nnc(Cc2ccccc2)s1)Nc1ccccc1F | u | 18% | -5% | -2 | -3% | 10 | +
CNC[C@H]1Oc2c(NS(=O)(=O)c3ccccc3)cccc2C(=O)N([C@H](C)CO)C[C@@H]1C | 10µM* | x | x | x | -1% | x | i
COc1ccc(Nc2ncnc3sc(-c4ccccc4)cc23)cc1 | -8% | -4% | 1% | -27 | 10% | -6 | x
CC(C)(C)OC(=O)N1CCC(c2c(C(=O)N3CCN(Cc4ccccc4)CC3)cnn2-c2cccc(Cl)c2)CC1 | x | x | x | x | 1% | x | x
COc1cc(C(c2oc(CO)cc(=O)c2O)c2oc(CO)cc(=O)c2O)cc(OC)c1OC | u | x | -1% | -9 | -16% | -4 | i
CCOc1cccc(NC(=O)C2CC(=O)N(CC)C(=Nc3ccc(F)cc3)S2)c1 (stereo unspecified) | x | x | x | x | -6% | x | x
O=c1oc(-c2cccs2)nc2ccccc12 | -4% | -90% | -5% | 50 | -4% | 9 | x
Cc1cc(C)n2nc(C(=O)Nc3nnc(C4CC4)s3)nc2n1 | -3% | 1% | 0% | -18 | -7% | -2 | x
O=C(CCNS(=O)(=O)c1ccc2c(c1)CCN2C(=O)C1CC1)N1CCN(c2ccc(F)cc2)CC1 | x | x | x | x | 3% | x | x
CCN(CC(=O)Nc1cc(C)nn1-c1nc(C)cc(C)n1)Cc1ccccc1 | u | -13% | -5% | -17 | 4% | -4 | i
NCCCc1ccc2oc3ccccc3c2c1 | x | 0% | x | x | x | x | x
CCC1CCC2(CC1)NNC(=S)NN2 | 8.9µM* | 3% | -5% | 21 | -10% | 9 | i
CC(C)(C)N(Cc1ccccc1)C(=O)COC(=O)C1CCCCC1 | 3.2µM* | x | x | x | 2% | x | i
C[C@@H](NC(=O)[C@@H]1CCCN1C(=O)[C@@H]1CCCN1C(=O)c1cccc2ccccc12)c1ccccc1 | x | x | x | x | -9% | x | x
O=C(OCc1ccccc1)c1ccc2c(c1)-c1ccccc1C2=O | 16µM* | 1% | -1% | 27* | -3% | 16* | i
CC(C)CNC(=O)C1(C)CCCN1C(=O)c1ccc2c(c1)CCO2 (stereo unspecified) | x | x | x | x | 0% | x | x
C(=NOCc1ccccc1)c1ccccn1 | x | x | x | x | -5% | x | x
CC(=O)Nc1ccc(SCC(CC(C)C)N2CCN(CC(C)C)CCC2=O)cc1 (stereo unspecified) | x | x | x | -13 | x | -10 | x
